Sampled rows, rich in hits. Any-hit rate of the full collection: about 21%.
NS1 function inh: influenza NS1 inhibition; AID 2326; hit rate 0.4% among 270,000; Potency, µM (series often up to 46.1 µM), without a hit: at the top dose activity, positive = more growth; calls by dose curve; also: potency is read from the fitted curve at half-maximal effect; actives are rising curves; nearly all actives have a fitted effect of over 50% in size
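OD600 was taken as the measure of yeast growth restored by compound in an NS1-expressing S. cerevisiae strain. Cells had been washed out of glucose medium and diluted 1:100 into galactose -URA medium, pH 6.0.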
Pf growth 96h: P. falciparum growth inhibition at 96 hour, primary screen for plastid delayed-death inhibitors; P. falciparum luciferase reporter growth, 96 h; Potency, µM (highest dose often 28.7 µM), for inactives: at the highest dose activity change, negative = inhibition, hits mostly inhibitors; hit rate 6.9% among 320,000; also: potency is read from the fitted curve at half-maximal effect; % is scaled to controls: 0 for no effect and ±100 for the full control effect
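Plates of compound plus infected erythrocytes (2% hematocrit, 0.05% parasitemia final) incubate 96 hours, 37 C, 5% CO2. Detection reagent added; reduced luminescence from the parasites' luciferase reporter flags inhibition.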
Shiga inhibitor: blocks Shiga toxin action in Vero cells | Vero cells, Shiga toxin protein synthesis inhibition reporter | inhibition, % at 38.7 µM | hit rate 9.2% among 290,000 | AID 2315; in the data active = inhibition mostly above about 28%, no sharp cut-off; inactive = mostly below about 43%; also: 0% is about no effect
Giardia FBPA inh: inhibitors of Giardia lamblia fructose-1,6-bisphosphate aldolase. Potency, µM (top dose mostly 59.6 µM), for the others: at the top dose activity, negative = inhibition, most hits filed as inhibitors. AID 2451. hit rate 0.71% among 290,000. purified Giardia FBPA; also: potency is read from the fitted curve at half-maximal effect; % is scaled to controls: 0 for no effect and ±100 for the full control effect; nearly all actives have a fitted effect of over 55% in size
Target sequence (A8B2U2 whole entry, looked up): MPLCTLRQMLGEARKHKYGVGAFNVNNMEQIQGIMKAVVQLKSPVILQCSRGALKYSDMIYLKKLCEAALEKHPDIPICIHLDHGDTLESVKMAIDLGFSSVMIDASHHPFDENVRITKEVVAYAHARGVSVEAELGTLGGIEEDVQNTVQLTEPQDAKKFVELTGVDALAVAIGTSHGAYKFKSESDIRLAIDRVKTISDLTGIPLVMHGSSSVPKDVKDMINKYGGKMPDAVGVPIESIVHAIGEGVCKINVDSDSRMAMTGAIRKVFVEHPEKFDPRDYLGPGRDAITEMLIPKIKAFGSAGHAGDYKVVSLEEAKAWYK
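Giardia FBPA (40 nM reagent) was preincubated 10 min at RT with compound (up to 57.5 uM final), then substrate plus GAPDH/TPI/NAD/arsenate coupling system with diaphorase/resazurin was added; resorufin fluorescence (525/598 nm) was read after 20 min.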
CHX counter: counter-screen for Shiga toxin inhibitors: cycloheximide protein synthesis inhibition; cell reporter, cycloheximide protein synthesis inhibition counterscreen; max response, %; hit rate 12% among 300,000; in the data active = max response mostly above about 13%, no sharp cut-off; inactive = mostly below about 14%; also: read at 38.3 µM for the half of the compounds with a filed dose; 0% is about no effect
Pf growth 48h: P. falciparum growth inhibition at 48 hours (one generation); P. falciparum luciferase growth in erythrocytes, 48 h; Potency, µM (top dose mostly 28.7 µM), without a hit: top-dose activity change, negative = inhibition, most hits filed as inhibitors; hit rate 5.9% among 310,000; AID 504832; also: potency is read from the fitted curve at half-maximal effect; % is scaled to controls: 0 for no effect and ±100 for the full control effect
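Luciferase-expressing parasites in RBCs, 2% Hct / 0.1% parasitemia final; RPMI 1640 + 0.5% Albumax; 37 C, 5% CO2, one generation; luminescence read-out, lower signal = inhibition.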
NS1 inh valid: validation of influenza NS1 protein function inhibitors. shares compounds with NS1 function inh. 1,400 tested, under 10 active. activity change, negative = inhibition, % at 32.9 µM. influenza NS1 function cell assay, 15-point titration; calls by dose curve; also: 0% is about no effect
PR8 titer: influenza NS1 inhibitors: inhibition of influenza A/PR/8/34 replication | shares compounds with NS1 function inh | MDCK infected influenza A/PR/8/34, virus titer TCID50; stronger effect = lower value | virus titer (log TCID50), log10 TCID50 at 5 µM | hit rate 30% among 95 | AID 504647; call rule not given here
Numbers without * were called inactive; u = inconclusive; x = no result given; [ ] = remark or other dose. Unless noted, calls follow the shape of the dose curve; as a rule, active = well fitted curve in the direction sought with a large enough effect; inconclusive = small, poorly fitted or top-dose-only effect, or another doubt; inactive = no such curve, though single readings can be large; an effect the other way counts as inactive or inconclusive.

SMILES	NS1 function inh	Pf growth 96h	Shiga inhibitor	Giardia FBPA inh	CHX counter	Pf growth 48h	NS1 inh valid	others
CCOC(=O)Cc1csc(Nc2c(C)n(C)n(-c3ccccc3)c2=O)n1	5%	-11%	21	8%	1	0%	x
Cc1ccc(C(=O)N/C(=C\c2ccco2)C(=O)N2CCOCC2)cc1C	19%	u	-7	x	3	u	x
Cc1ccc(OCCN(C)C(=O)C2CCC(=O)N(CCCN3CCCC3=O)C2)cc1 (stereo unspecified)	6%	-6%	-3	7%	-2	33%	x
CSCC[C@H](NC(=O)[C@H](Cc1ccccc1)n1c(=O)[nH]c2ccccc2c1=O)C(=O)NCC1CCC(C(=O)O)CC1 (stereo partly specified)	11µM*	-20%	6	7%	1	-3%	13
COc1ccccc1-n1c(SCC(=O)NCc2ccc3c(c2)OCO3)nc2cc([N+](=O)[O-])ccc21	13µM*	u	6	u	-2	u	1
O=C(NCC(=O)N1CCN(Cc2ccccc2)CC1)c1ccc(Br)cc1	-4%	325%	-2	x	1	5%	x
CCOc1ccc(N(CC(=O)N2CCN(Cc3ccccc3)CC2)S(C)(=O)=O)cc1	0%	10%	-5	14%	-2	-5%	x
Cc1nc2sc(C)c(C)c2c(=O)o1	-5%	-26%	-9	-24%	-3	1%	x
Cn1c(=O)c(-c2cccs2)nc2cnc(OCc3ccccc3)nc21	x	x	x	3%	x	x	x
Cc1cc2cc(CNC(=S)Nc3ccc(OC(F)(F)F)cc3)ccc2[nH]1	u	3%	-11	-9%	-4	1%	16
CCOC(=O)[C@@H]1[C@H]2COc3ccc(Br)cc3[C@H]2N2C(=O)N(c3cccc(Cl)c3)C(=O)[C@]12C	-22%	u	6	3%	-3	u	x
O=C(OCCN1C(=O)c2ccccc2C1=O)c1cc2ccccc2o1	-9%	28%[5.75 µM]	8	8%	1	35%	x
CN(C)c1ccc(C(=O)OCC(=O)N2CCOCC2)cc1	u	121%	39	6%	23*	0%	3
Cc1ccc(C(=O)Nc2ccccc2C(=O)O)cc1S(=O)(=O)NC1CCCCC1	14µM*	0%	4	4%	8	2%	30	PR8 titer=7.7
Cc1ccc(OCC(O)CN2CCOCC2)cc1 (stereo unspecified)	3%	-12%	x	5%	-3	18%	x
Cn1c(=O)c2c(n(Cc3ccccc3)c1=O)NC(=O)C2CC(=O)NCc1cccc(Cl)c1 (stereo unspecified)	14µM*	u	-11	1%	-3	u	3
CCOC(=O)C(NC(C)=O)C(=O)Nc1ccc(C(C)(C)C)cc1 (stereo unspecified)	2%	54%	-5	-9%	-5	1%	x
CN1CCc2c(sc3c2C(=O)NC(/C=C\c2ccccc2)N3)C1 (stereo unspecified)	4%	-12%	28	-30%	-3	6%	x
Cc1ccccc1-n1nc(C(=O)O)c(C)c(C#N)c1=O	2.8µM*	u	-1	14%	-3	2%	12
Cc1ccc([N+](=O)[O-])cc1N(CC(=O)Nc1ccc(S(=O)(=O)Nc2cccc(C(F)(F)F)c2)cc1)S(C)(=O)=O	16µM*	-14%	10	-1%	-1	3%	10
COc1ccc2c(CC(=O)NCCN3C(=O)S/C(=C\c4cccnc4)C3=O)coc2c1	6%	u	20	-15%	1	u	x
Cn1cccc1C(=O)NCc1ccc(Cl)cc1	-11%	40%	-5	7%	11	6%	x
Cc1ccc(C(=O)Nc2ccccc2C(=O)O)cc1S(=O)(=O)Nc1ccccc1	16µM*	14%	-10	-11%	-1	1%	28
CCOC(=O)c1ccc(C(=O)OCC)c(NC(=S)Nc2ccc([N+](=O)[O-])cc2OC)c1	5µM*	2.9µM*	67*	-14%	69*	34%	u
C[C@H](NC(=O)c1nc[nH]c1C(=O)N[C@@H](CCCCNC(=O)OC(C)(C)C)C(=O)OC(C)(C)C)C(=O)OCc1ccccc1	10µM*	17%	3	u	10	u	-33
SMILES	NS1 function inh	Pf growth 96h	Shiga inhibitor	Giardia FBPA inh	CHX counter	Pf growth 48h	NS1 inh valid	others
Cc1cccc(NC2=Nc3ccccc3N3C2=Nc2c(c(C)nn2-c2ccccc2)C3c2ccc(O)c(O)c2)c1 (stereo unspecified)	3.5µM*	12µM*	-4	-12%	-3	u	3
C=CCn1c(SCC2=C(C(=O)OCC)C(C)NC(=O)N2)nnc1C1CCCCC1 (stereo unspecified)	11µM*	3%	11	4%	2	12µM*	-10	PR8 titer=8
O=S1(=O)OC(c2ccc(O)cc2)(c2ccc(O)cc2)c2ccccc21	-8%	-7%	x	x	x	-5%	x
Cc1nc(NC(=O)c2ccccc2)sc1-c1csc(Nc2ccc(Cl)cc2)n1	5µM*	10µM*	28	-2%	10	u	1
N#CCC(=O)NN=C1CCCCCCCCCCC1	1.8µM*	1%	9	-8%	6	2%	4
C=CCC(=O)NC1CC(C)(C)Cc2c1cnn2-c1ccccc1C (stereo unspecified)	-9%	-22%	-4	2%	-1	u	x
NC(=S)N/N=C1\CC(c2ccc3c(c2)OCCCO3)Oc2ccc(F)cc21 (stereo unspecified)	2µM*	u	33	-8%	15	u	1
CCCCN(C(=O)CSc1nnnn1C)c1c(N)n(Cc2ccccc2)c(=O)[nH]c1=O	-10%	0%	7	2%	-7	81%	x
O=C(CNC(=O)C(c1ccccc1)c1ccccc1)N/N=C\c1ccc(C(=O)O)cc1	u	2%	-9	-8%	11	-2%	8
CCOC(=O)c1ccc(NC(=O)CSc2nnc(CCc3ccc(C)o3)n2-c2ccccc2)cc1	1.4µM*	u	15	1%	5	u	-20	PR8 titer=7.7
Cc1cc(C(=O)Cn2nnc(-c3ccc(Cl)cc3)n2)c(C)n1CC1CCCO1 (stereo unspecified)	7.9µM*	8%[5.75 µM]	70	1%	17*	0%	-38
Cc1ccc(CSc2nnc(-c3ccccc3N)c(=O)[nH]2)cc1	11µM*	-14%	-1	u	1	x	-35
COCCN(C(=O)COC(=O)CSc1ccccc1)c1c(N)n(Cc2ccccc2)c(=O)[nH]c1=O	x	32%	x	x	x	-11%	x
CCCc1cc(C(=O)Nc2sc(C)c(C)c2C(=O)OCC)no1	8%	u	-6	3%	-2	5%	x
CC(C)C[C@H](NC(=O)c1nc[nH]c1C(=O)NCc1ccc(CNC(=O)OC(C)(C)C)cc1)C(=O)OC(C)(C)C	8.9µM*	u	-3	-2%	-3	u	2

High-throughput results: PubChem, National Center for Advancing Translational Sciences (NCATS)
